Experimental findings from PubChem BioAssay (EPA / NIEHS) are described below.

Inconclusive results are not listed. Where a structure was tested more than once in an assay, its records may differ in their call. The source made the active and inactive calls. Rule for the calls: active = hit-call score of the fitted dose curve at least 0.9, where 1 is the maximum; inconclusive = response in the unintended direction; inactive = score below 0.9.

Chain of zebrafish Estrogen Receptor (ER1), esr1 (gene 259252) (P57717 whole entry, looked up, the tested form may be a part): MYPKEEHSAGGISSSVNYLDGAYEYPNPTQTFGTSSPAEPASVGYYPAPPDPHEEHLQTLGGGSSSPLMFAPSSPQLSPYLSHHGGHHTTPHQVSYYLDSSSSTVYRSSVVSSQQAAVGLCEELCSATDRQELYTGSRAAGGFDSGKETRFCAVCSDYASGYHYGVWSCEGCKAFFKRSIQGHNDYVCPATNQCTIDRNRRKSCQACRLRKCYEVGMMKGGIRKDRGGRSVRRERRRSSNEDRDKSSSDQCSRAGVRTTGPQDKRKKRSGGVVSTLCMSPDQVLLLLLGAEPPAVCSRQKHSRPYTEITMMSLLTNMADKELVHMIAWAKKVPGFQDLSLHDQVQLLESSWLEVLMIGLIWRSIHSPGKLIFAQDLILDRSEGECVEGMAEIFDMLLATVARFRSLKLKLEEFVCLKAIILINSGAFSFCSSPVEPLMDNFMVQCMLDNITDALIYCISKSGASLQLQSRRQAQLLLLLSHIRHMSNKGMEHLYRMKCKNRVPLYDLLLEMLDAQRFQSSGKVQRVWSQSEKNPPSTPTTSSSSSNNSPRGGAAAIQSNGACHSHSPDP
Chain of Estrogen receptor beta (Homo sapiens) (Q92731 whole entry, looked up): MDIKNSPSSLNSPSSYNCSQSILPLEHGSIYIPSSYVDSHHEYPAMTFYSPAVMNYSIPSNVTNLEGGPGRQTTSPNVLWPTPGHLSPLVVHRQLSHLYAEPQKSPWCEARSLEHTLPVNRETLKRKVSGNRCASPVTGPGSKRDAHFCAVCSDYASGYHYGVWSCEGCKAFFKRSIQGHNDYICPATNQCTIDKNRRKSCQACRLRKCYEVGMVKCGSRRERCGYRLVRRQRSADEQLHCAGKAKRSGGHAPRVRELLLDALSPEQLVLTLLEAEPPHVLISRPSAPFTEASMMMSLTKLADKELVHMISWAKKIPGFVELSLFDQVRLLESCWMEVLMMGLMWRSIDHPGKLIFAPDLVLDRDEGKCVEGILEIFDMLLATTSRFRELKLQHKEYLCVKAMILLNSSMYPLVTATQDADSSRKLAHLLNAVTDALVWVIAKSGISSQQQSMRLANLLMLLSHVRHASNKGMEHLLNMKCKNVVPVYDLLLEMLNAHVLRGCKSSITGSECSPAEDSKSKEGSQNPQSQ
Chain of GAL4 Transcription Factor (Internal Marker), GAL4 (gene 855828) (P04386 whole entry, looked up, the tested form may be a part): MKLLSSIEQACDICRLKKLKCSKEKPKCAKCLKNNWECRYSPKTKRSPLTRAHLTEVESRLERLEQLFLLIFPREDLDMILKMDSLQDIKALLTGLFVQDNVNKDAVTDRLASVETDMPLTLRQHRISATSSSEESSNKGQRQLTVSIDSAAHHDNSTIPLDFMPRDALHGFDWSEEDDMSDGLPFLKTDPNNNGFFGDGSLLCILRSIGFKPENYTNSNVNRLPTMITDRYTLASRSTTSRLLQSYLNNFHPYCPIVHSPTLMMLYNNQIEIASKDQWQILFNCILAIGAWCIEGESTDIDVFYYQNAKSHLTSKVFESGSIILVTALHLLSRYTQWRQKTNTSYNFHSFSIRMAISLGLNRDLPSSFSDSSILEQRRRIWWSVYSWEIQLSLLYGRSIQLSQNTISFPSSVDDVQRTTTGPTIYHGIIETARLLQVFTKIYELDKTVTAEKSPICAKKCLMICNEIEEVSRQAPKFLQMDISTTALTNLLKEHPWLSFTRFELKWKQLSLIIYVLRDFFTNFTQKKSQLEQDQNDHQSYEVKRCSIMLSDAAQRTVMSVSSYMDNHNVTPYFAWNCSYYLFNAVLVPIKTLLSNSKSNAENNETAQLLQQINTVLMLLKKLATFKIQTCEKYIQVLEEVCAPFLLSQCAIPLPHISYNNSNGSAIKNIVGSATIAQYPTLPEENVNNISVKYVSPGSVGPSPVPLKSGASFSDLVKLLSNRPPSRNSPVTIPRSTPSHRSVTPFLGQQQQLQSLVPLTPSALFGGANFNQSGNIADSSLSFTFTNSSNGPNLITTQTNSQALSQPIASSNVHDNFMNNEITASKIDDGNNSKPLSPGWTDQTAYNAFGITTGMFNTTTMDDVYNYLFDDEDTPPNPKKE

The first assay addresses Estrogen receptor beta (Homo sapiens) (UniProt Q92731). Briefly: ATG_hERb_XSP2: Attagene TRANS-FACTORIAL Multi-Species (XSP2) HepG2 Assay for human Estrogen Receptor (ERb) (AID 2283813).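 Note: actives raise reporter mRNA above DMSO so AC50 reflects agonist induction.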 The procedure: ATG_XSP2_multi-species_TRANS is a cell-based, multiplexed assay created by modifying the existing Attagene TRANS-FACTORIAL system to include a panel of nuclear receptors from some or all the following species: human (Homo sapiens), mouse (Mus musculus), frog (Xenopus laevis), zebrafish (Danio rerio), chicken (Gallus gallus), and turtle (Chrysemys picta). The ECOTOX-FACTORIAL format uses HepG2, a human liver cell line, with measurements taken at 24 hours after chemical dosing in a 24-well plate. Xsp2 included 3 nM 6-alpha-fluorotestosterone and 1.5 nM norgestrel to stimulate the androgen receptor.ATG_hERb_XSP2 is one of 29 assay components measured or calculated from the ATG_XSP2_multi-species_TRANS assay. It is designed to make measurements of mRNA induction, a form of inducible reporter, as detected with fluorescence intensity signals by Reverse transcription polymerase chain reaction (RT-PCR) and Capillary electrophoresis technology.The assay endpoint ATG_hERb_XSP2 was analyzed in the positive analysis fitting direction relative to DMSO as the negative control and baseline of activity. Using a type of inducible reporter, measures of mRNA for gain-of-signal activity can be used to understand the reporter gene at the transcription factor-level as they relate to the gene ER. Furthermore, this assay endpoint can be referred to as a primary readout, because this assay has produced multiple assay endpoints where this one serves a reporter gene function. To generalize the intended target to other relatable targets, this assay endpoint is annotated to the nuclear receptor intended target family, where the subfamily is steroidal.
Human liver HepG2 cells are transiently transfected with multiple reporter transcription units (MRTUs) in 6-well plates using FuGene 6 reagent (Roche; 3 ml FuGene/1 mg DNA). The MRTU constructs are regulated by a cis-regulating element (promoter). […] A major difference between the CIS and TRANS system is that in CIS activities of endogenous TFs are measured, whereas the TRANS assay evaluates changes in activities of exogenous, chimeric NR-Gal4 proteins. […] At the end of 24 hour incubation, total RNA was isolated using TriZol reagent (Invitrogen). The isolated RNA is then reverse-transcribed using oligo(dT) primer and Mo-MLV reverse transcriptase (Invitrogen) with DNAse I (Ambion) treatment for 30 min. The one-tenth of the produced cDNA was amplified by PCR using Taq DNA polymerase (Invitrogen) and two reporter sequence-specific primers. The PCR products were fluorescently labeled by primer extension with 6-arboxyfluorescein (6-FAM) 5'-labeled reporter sequence-specific primer (2 min at 95 C, 20 s at 68 C and 10 min at 72 C) and these products were digested with 5U of HpaI (New England Biolabs) for 2h at 37 C. The fragments were purified using Qiaquick PCR columns (Qiagen), analyzed on an ABI 3130xL genetic analyzer (Applied Biosystems) with peak positions identified by using a set of X-rhodamine (ROX)-labeled MapMarker1000 molecular weight standards (BioVentures). The raw capillary electrophoresis data was processed using Attagraph software (Attagene).
Regarding `CC(=O)S[C@@H]1CC2=CC(=O)CC[C@]2(C)[C@H]2CC[C@@]3(C)[C@@H](CC[C@@]34CCC(=O)O4)[C@H]12`, the outcome was inactive.

For `CCCCC(CC)CN1C(=O)C2C3C=CC(C3)C2C1=O` (centres undefined), the result was inactive.

On to `C=CCOC(Cn1ccnc1)c1ccc(Cl)cc1Cl` (centres undefined), for which the call was inactive.

`CCN(Cc1c(F)cccc1Cl)c1c([N+](=O)[O-])cc(C(F)(F)F)cc1[N+](=O)[O-]`: the compound was called inactive.

Turning to `CC(C)CCCCCCc1ccc(O)cc1`, the compound was called inactive.

In the case of `CCCCC(CC)COC(=O)c1ccccc1C(=O)O` (centres undefined), the result was inactive.

As for `Oc1ccc(C(c2ccc(O)cc2)C(Cl)(Cl)Cl)cc1`, the compound was classed as inactive.

Turning to `O=C(c1ccc(O)cc1O)c1ccc(O)cc1O`, the AC50 is 1.32 µM (active).

A further assay addresses GAL4 Transcription Factor (Internal Marker), GAL4 (gene 855828) (UniProt P04386). Briefly: ATG_GAL4_XSP2: Attagene TRANS-FACTORIAL Multi-Species (XSP2) HepG2 Assay for GAL4 Transcription Factor (Internal Marker) (AID 2283814).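 Note: GAL4 reporter mRNA background control in MRTU transfected cells not a receptor target.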 The essentials: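 Background-control readout: gain-of-signal fitted against DMSO. After 24 h exposure of transfected HepG2 (MRTU, GAL4-UAS reporters; 3 nM 6-alpha-fluorotestosterone, 1.5 nM norgestrel present), transcripts quantified by RT-PCR and capillary electrophoresis fluorescence.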
With `CC(=O)S[C@@H]1CC2=CC(=O)CC[C@]2(C)[C@H]2CC[C@@]3(C)[C@@H](CC[C@@]34CCC(=O)O4)[C@H]12`, the outcome was inactive.

As for `CCCCC(CC)CN1C(=O)C2C3C=CC(C3)C2C1=O` (centres undefined), the outcome was inactive.

Consider `CC1(C)C(C=C(Cl)Cl)C1C(=O)OCc1cccc(Oc2ccccc2)c1` (centres undefined), for which the compound was classed as inactive.

With `C=CCOC(Cn1ccnc1)c1ccc(Cl)cc1Cl` (centres undefined), the outcome was inactive.

For `CSC(=O)c1cccc2nnsc12`, the call was inactive.

Regarding `C#C[C@]1(O)CC[C@H]2[C@@H]3CCC4=CC(=O)CC[C@@H]4[C@H]3CC[C@@]21CC`, the compound was called inactive.

For `Oc1ccc(C(c2ccc(O)cc2)C(Cl)(Cl)Cl)cc1`, the call was inactive.

For the compound `N[C@@H](Cc1cc(I)c(Oc2ccc(O)c(I)c2)c(I)c1)C(=O)O`, the outcome was inactive.

The test system of the next assay is turtle Androgen Receptor (AR), gene 101947425. Nature of the assay: ATG_trAR_XSP2: Attagene TRANS-FACTORIAL Multi-Species (XSP2) HepG2 Assay for turtle Androgen Receptor (AR) (AID 2283815). In a few lines: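 Reporter transcripts were quantified via RT-PCR and capillary electrophoresis and fitted upward against DMSO. Transiently transfected human HepG2 cells carrying NR-Gal4 chimeras were exposed 24 h, with 3 nM 6-alpha-fluorotestosterone plus 1.5 nM norgestrel added.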
As for `CC1(C)C(C=C(Cl)Cl)C1C(=O)OCc1cccc(Oc2ccccc2)c1` (centres undefined), the result was inactive.

In the case of `CCN(Cc1c(F)cccc1Cl)c1c([N+](=O)[O-])cc(C(F)(F)F)cc1[N+](=O)[O-]`, the call was inactive.

With `C#C[C@]1(O)CC[C@H]2[C@@H]3CCC4=CC(=O)CC[C@@H]4[C@H]3CC[C@@]21CC`, the call was inactive.

With `N[C@@H](Cc1cc(I)c(Oc2ccc(O)c(I)c2)c(I)c1)C(=O)O`, the compound was classed as inactive.

The next assay has as its target zebrafish Estrogen Receptor (ER1), esr1 (gene 259252) (UniProt P57717). Briefly: ATG_zfER1_XSP2: Attagene TRANS-FACTORIAL Multi-Species (XSP2) HepG2 Assay for zebrafish Estrogen Receptor (ER1) (AID 2283816). In a few lines: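 After 24 h compound exposure, RNA from transfected HepG2 cells was reverse-transcribed and reporter transcripts resolved by capillary electrophoresis. The TRANS format reads exogenous zebrafish ER1-Gal4 chimera activity on GAL4-UAS elements; gain of signal against DMSO.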
Turning to `CC(=O)S[C@@H]1CC2=CC(=O)CC[C@]2(C)[C@H]2CC[C@@]3(C)[C@@H](CC[C@@]34CCC(=O)O4)[C@H]12`, the compound was classed as inactive.

For the compound `CCCCC(CC)CN1C(=O)C2C3C=CC(C3)C2C1=O` (centres undefined), the outcome was inactive.

In the case of `C=CCOC(Cn1ccnc1)c1ccc(Cl)cc1Cl` (centres undefined), the outcome was inactive.

`CCN(Cc1c(F)cccc1Cl)c1c([N+](=O)[O-])cc(C(F)(F)F)cc1[N+](=O)[O-]`: the AC50 was 6.69 µM (active) and the compound was classed as inactive.

In the case of `CC(C)CCCCCCc1ccc(O)cc1`, the AC50 was 5.75 µM (active).

In the case of `CSC(=O)c1cccc2nnsc12`, the outcome was inactive.

`C#C[C@]1(O)CC[C@H]2[C@@H]3CCC4=CC(=O)CC[C@@H]4[C@H]3CC[C@@]21CC`: the call was inactive.

For the compound `CN(C)C(=O)Nc1ccc(Cl)c(Cl)c1`, the call was inactive.

Turning to `CC(C)(c1ccc(O)cc1)c1ccc(O)cc1`, the AC50 is 2.53 µM (active).

As for `Oc1ccc(C(c2ccc(O)cc2)C(Cl)(Cl)Cl)cc1`, the AC50 was 3.11 µM (active).

On to `N[C@@H](Cc1cc(I)c(Oc2ccc(O)c(I)c2)c(I)c1)C(=O)O`, for which the AC50 was 5.09 µM (active) and the outcome was inactive.

`O=C(c1ccc(O)cc1O)c1ccc(O)cc1O`: the AC50 was 4.21 µM (active).

For orientation: AC50 means the concentration at which the activity in the assay is half-maximal.
